Screening results (PubChem)
BaF3 parental = parental Ba/F3 cell viability inhibition, counter-screen for JAK2V617F inhibitor project, murine pro-B, CellTiter-Glo luminescence | AID 1486, 2009 | CellTiter-Glo ATP luminescence | hit rate 1.1% among 220,000 | inhibition, % at 5.6 µM;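 active = inhibition above a per-campaign cutoff, the mean inhibition of all tested compounds plus 3 SD, cut at about 27% in these data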;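 note: 0% = DMSO wells and 100% = JAK Inhibitor I control wells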
APP 5UTR inh = inhibitors of APP translation via 5'UTR reporter, primary screen, APP 5'UTR luciferase, SH-SY5Y cells. SH-SY5Y APP 5'UTR-luciferase reporter, luminescence. inhibition, % at 2 µM. hit rate 0.82% among 190,000;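 active = inhibition above a set limit, derived from the sample mean plus 3 SD, cut at about 45% in these data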
Ba/F3 V617F tox = reduced viability of JAK2V617F-dependent Ba/F3 cells, primary screen, JAK2V617F inhibitor project, cell-based, Ba/F3 EpoR-JAK2V617F, luminescence; ATP luminescence; inhibition, % at 5.6 µM; hit rate 1.1% among 220,000; AID 1446, 2008;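 active = inhibition above the campaign mean plus 3 SD over all tested compounds, cut at about 24% in these data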;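 note: cytokine-independent growth of Ba/F3 cells driven by EpoR plus mutant JAK2; 0% = DMSO-treated cells and 100% = JAK inhibitor I control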
IEC-6 cytotox = cytotoxicity in IEC-6 intestinal epithelial cells, primary screen, cytotoxicity control for KLF5 inhibitor project, cell-based, luminescence. IEC-6 cytotoxicity, luminescence viability. inhibition, % at 5 µM. hit rate 0.78% among 290,000; in the data active = inhibition above about 22%;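 note: 0% = plate median of test compound wells and 100% = cytotoxic reference compound wells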
KLF5 inh = KLF5 expression inhibitors, primary screen, DLD-1 cells, luminescence; DLD-1 KLF5 promoter-luciferase reporter; inhibition, % at 5 µM; hit rate 0.23% among 290,000;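 active = inhibition above a per-plate limit of that plate's mean compound inhibition plus 3 SD, cut at about 60% in these data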;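 note: 0% = DMSO wells and 100% = LY294002 at 200 µM; higher means less KLF5 promoter-driven luciferase light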
aSyn UTR inh = MLPCN primary screen, SNCA 5' untranslated region. inhibition, % (tested at 7.5 µM). alpha-synuclein 5'UTR reporter, inhibitor activity. hit rate 0.82% among 300,000. AID 1813, 2009; in the data active = inhibition above about 60%;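 note: H4 neuroglioblastoma cells stably carrying SNCA 5'UTR luciferase fusion; 0% = DMSO wells and 100% = positive control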
Active calls of the source: *; x = no result shown. A selection: hits, their analogues and other compounds. The true share with any hit is near 2.2%.

SMILES | BaF3 parental | APP 5UTR inh | Ba/F3 V617F tox | IEC-6 cytotox | KLF5 inh | aSyn UTR inh
Cc1cc(N/N=C/c2ccc(O)cc2O)nc(-c2ccccc2O)n1 | -2 | 56* | 6 | 1 | 35 | 75*
Cc1ccc(C(=O)Nc2cccc(C(F)(F)F)c2)cc1NC(=O)c1ccno1 | x | x | x | x | x | 95*
COc1ccc(-n2c(-c3ccccc3)c[n+]3c2CCC3)cc1 | 63* | x | 75* | 2 | -25 | -10
O=C(N/N=C/c1cc(Br)ccc1O)C(=O)Nc1ccccc1OC(F)(F)C(F)F | 3 | 31 | 5 | 8 | 36 | 82*
O=C(Cn1nnc2ccccc21)c1ccc(Cl)cc1 | -4 | x | -2 | -2 | -18 | -47
C/C(=N\NC(=O)c1cc(C)nc2ccccc12)c1ccc([N+](=O)[O-])cc1 | 7 | 6 | 0 | 0 | -29 | 38
CCC1=Nc2cc(C(=O)NCCN3CCCC3)ccc2Sc2ccccc21 | x | x | x | -1 | 0 | -32
CN(C)c1ccc(-n2cccc2/C=C/[N+](=O)[O-])cc1 | 2 | -29 | -3 | 1 | -5 | -29
C=CCN(C(=O)CCC(=O)Nc1cc(C)on1)C(C(=O)NC(C)(C)C)c1ccc(OC)cc1 (centres undefined) | x | x | x | 13 | -11 | -8
O=C(Nc1nc2ccccc2n1CCN1CCOCC1)c1cn(-c2ccccc2)nc1-c1ccccc1 | 5 | 4 | 1 | -5 | -4 | 83*
CC1=C(C(=O)Nc2cc(C(=O)NCCC(C)C)ccc2C)SCCO1 | x | x | x | -4 | -50 | -4
CCCCOC(=O)Cn1c(=O)c2c(nc(Br)n2Cc2ccccc2)n(C)c1=O | 66* | -3 | 2 | 3 | -20 | -5
O=C1CC(c2ccccc2)=Nc2ccccc2N1 | 7 | 0 | 1 | -2 | 3 | -37
Cc1nn(Cc2noc(C(=O)NCc3ccc4c(c3)OCO4)n2)c(C)c1Br | x | x | x | 8 | 14 | 10
COc1ccc(C(CNC(=O)c2ccc(-c3cccc(C(F)(F)F)c3)o2)N2CCOCC2)cc1 (centres undefined) | x | x | x | x | x | 21
Cn1c(=N)n(CC(=O)c2ccc(Cl)c(Cl)c2)c2ccccc21 | x | x | x | 11 | 41 | 81*
CC(=O)Nc1nnc(S(=O)(=O)N2CCN(c3ccc([N+](=O)[O-])cc3Cl)CC2)s1 | x | x | x | -4 | 6 | 4
O=C(N/N=C/c1ccco1)c1cc(-c2cccc(Br)c2)nc2ccccc12 | 6 | 2 | -1 | -10 | 12 | -7
Cc1cc(C)c2nc(NNC(=O)c3ccc(S(=O)(=O)N4CCCC(C)C4)cc3)sc2c1 (centres undefined) | 5 | 7 | -4 | 7 | 24 | 73*
O=c1c(Cl)c(N2CCC3(CC2)OCCO3)cnn1C12CC3CC(CC(C3)C1)C2 | -4 | x | -5 | 0 | -19 | 7
CC(C)=CCc1cc(-c2oc3cc(O)cc(O)c3c(=O)c2O)ccc1O | x | x | x | x | x | -43
O=S(=O)(NCc1ccncc1)c1ccc(S(=O)(=O)NCC2CCCO2)cc1 (centres undefined) | 28* | 4 | 25* | 1 | 18 | 8
CC(=O)Nc1ccc(OCc2cccc3ccccc23)cc1 | x | x | x | 9 | 9 | 92*
CC(C)c1ccc(NC(=O)CN2C(=O)COc3ccc(S(=O)(=O)N4CCOCC4)cc32)cc1 | x | x | x | -6 | -46 | -7
CCOc1ccccc1-n1c(CN2CCN(C(=O)c3ccco3)CC2)nc2ccccc2c1=O | -1 | 8 | -1 | 1 | -7 | 111*
SMILES | BaF3 parental | APP 5UTR inh | Ba/F3 V617F tox | IEC-6 cytotox | KLF5 inh | aSyn UTR inh
COc1ccc(OC)c(/C=C/C(=O)N(C)CC(=O)Nc2ccc(C)cc2)c1 | 3 | 8 | 0 | 3 | -17 | 3
Cc1ccc(C(=O)Nc2ccc3c(c2)OCCO3)cc1 | x | x | x | 3 | 48 | 89*
COc1cc(-c2cc(C(=O)N3CCN(c4ccccn4)CC3)c3ccccc3n2)cc(OC)c1OC | 4 | 2 | 3 | 33* | 2 | -7
O=c1[nH]c(CN2CCN(c3ccc(O)cc3)CC2)nc2scc(-c3ccc(Cl)cc3)c12 | 9 | 62* | 4 | 20 | -8 | 25
Cc1ccc(/C=C/C(=O)NC(=S)Nc2ccc(S(=O)(=O)Nc3cc(C)on3)cc2)cc1 | x | x | x | -7 | -17 | 17
O=C(C[n+]1cc(-c2ccccc2)n2c1CCCCC2)c1ccc(Br)cc1 | 73* | 7 | 61* | -1 | -2 | 13
COc1ccccc1C(=O)NC(=O)Cn1nc(C)c([N+](=O)[O-])c1C | x | x | x | x | x | -1
CC(Oc1ccc(Cl)cc1Cl)c1nc(-c2ccc(NC(=O)c3cccnc3)cc2)no1 (centres undefined) | 2 | -6 | 2 | -2 | -8 | 92*
CCOC(=O)c1c(O)c(O)c(C(=O)OCC)n1-c1ccccc1 | -3 | x | -3 | -11 | -31 | 13
CCOC(=O)c1ccc(N2C(=O)CC(N3CCC(Nc4ccc(F)cc4)CC3)C2=O)cc1 (centres undefined) | 49* | 17 | 4 | 3 | 16 | -5
S=C(NCCc1ccccc1)Nc1cccc2cnccc12 | 42* | -6 | 17 | 11 | 4 | -29
CC(=O)Nc1ccccc1C(=O)N1CCN(Cc2ccc3c(c2)OCO3)CC1 | x | x | x | -2 | -23 | -5
CC(=O)c1c(C)[nH]c(C(=O)Nc2cc(C)cc(C)c2)c1C | 5 | 11 | -1 | -1 | -31 | -78
Cc1cc(C2=NNC(=NC3CC3)SC2)c(C)n1-c1ccccc1 | 3 | 76* | -2 | 0 | 21 | 95*
COc1ccc(CNC(=O)CS(=O)CC(=O)O)cc1OC (centres undefined) | 2 | 23 | -1 | 1 | -17 | -11
CCOC(=O)C1CCN(C(=O)c2ccc(Cl)c(S(=O)(=O)N3CCCC3)c2)CC1 | x | x | x | -4 | -17 | 10
CCCCCc1nc2c(c3c1CCCC3)CCCC2 | 1 | x | -4 | -2 | -40 | 43
COc1cc(C(=O)N2CCN(c3cc(Cl)ccc3Cl)CC2)cc(OC)c1OC | 63* | -2 | 65* | 61* | 49 | 89*
COc1cc2c(cc1OC)C(c1cccs1)N(C(=O)C(C)C)CC2 (centres undefined) | 6 | -15 | -2 | -1 | -1 | -15
Cc1nn2cnnc2c(C)c1Cc1ccc(Cl)cc1 | x | x | x | 3 | -40 | -13
CC1CCc2nc(NC(=O)C3CC3)sc2C1 (centres undefined) | 4 | -21 | -4 | 2 | -63 | -138
FC(F)(F)c1nc2ccccc2n2c(-c3ccc(Cl)cc3)nnc12 | 0 | -1 | 1 | 0 | -12 | 108*
